Screens: PubChem, several laboratories
An excerpt weighted towards active compounds, which were near 3% of everything screened.
KLF5 inh = suppresses KLF5 promoter-driven expression; AID 1700; 290,000 tested, 0.23% active; inhibition, % at 5 µM; DLD-1 KLF5 promoter-luciferase reporter, luminescence;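 active = inhibition above a per-plate limit of that plate's mean compound inhibition plus 3 SD, cut at about 60% in these data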;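 note: higher means less KLF5 promoter-driven luciferase light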
aSyn 5UTR inh = 5' untranslated region of α-synuclein, MLPCN primary screen | alpha-synuclein 5'UTR reporter, inhibitor activity | inhibition, % (tested at 7.5 µM) | 300,000 tested, 0.82% active | AID 1813; in the data active = inhibition above about 60%; inconclusive = no clear call, values can overlap the other calls;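 note: H4 neuroglioblastoma cells stably carrying SNCA 5'UTR luciferase fusion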
IEC-6 tox = counter-screen for KLF5 inhibitors: cytotoxicity in IEC-6 cells. IEC-6 cytotoxicity, luminescence viability. inhibition, % at 5 µM. 290,000 tested, 0.78% active. AID 1825
SKKanGAS inh = inhibitors of SKKanGAS S. pyogenes growth in kanamycin (SK-promoter or general growth effect). inhibition, % at 7.5 µM. 300,000 tested, 1.3% active. AID 1662. BacTiter-Glo, 6 h;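 active = mean replicate score, as percent of positive control median, at least 50; inconclusive = mean below 50 but one replicate at or above 50; inactive = mean and every replicate below 50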;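 note: strain carries kanamycin resistance gene driven by streptokinase promoter and grows in 40 µg/ml kanamycin; loss of luminescence reflects streptokinase promoter inhibition or plain growth inhibition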
CSC inhib = cancer stem cell inhibition; cancer stem cell-like cells viability, luminescence; inhibition, % at 7.5 µM; 300,000 tested, 1.1% active; in the data active = inhibition above about 75%; inconclusive = no clear call, values can overlap the other calls; tested in HMLE shEcad cells
IEC-6 tox confirm = IEC-6 cytotoxicity, confirmation assay | 1,900 tested, 63% active | AID 1907 | shares compounds with IEC-6 tox | inhibition, % at 5 µM | IEC-6 rat intestinal epithelial viability, luminescence
Numbers stand for hits; i = inactive; ? = inconclusive; nt = no result given. Cut-off read from the data, not from the text of the source, unless noted: active = inhibition above about 22%; inactive = the rest.

SMILES | KLF5 inh | aSyn 5UTR inh | IEC-6 tox | SKKanGAS inh | CSC inhib | IEC-6 tox confirm
O=C(N/N=C/C(Br)=C/c1ccccc1)c1n[nH]c2c1CCC2 | i | i | 94 | i | i | i
CCc1nnc(NS(=O)(=O)c2ccc(NC(=S)NC(=O)/C=C/c3ccccc3)cc2)s1 | i | i | i | i | i | nt
Cc1cnc(NC(=O)COc2cccc3c2OC(C)(C)C3)s1 | i | i | 30 | i | i | 34
COc1ccc2c(c1)cc(C(=O)N[C@@H](CCSC)C(=O)N1CCC[C@H]1C(=O)O)n2C | i | i | i | i | i | nt
COc1cc(NC2CCCCC2O)c2nc(-c3ccc(Cl)cc3)ccc2c1 (stereo not given) | i | i | 22.9 | i | ? | i
COCc1ccc(C(=O)N2CCCC(N3CCN(c4ccc(F)cc4)CC3)C2)o1 (stereo not given) | i | i | i | i | i | nt
COc1ccc(Nc2ncnc3scc(-c4ccc(OC)cc4)c23)cc1 | i | i | 24 | 50 | i | i
Cc1ccccc1-n1c(C)nnc1SCC(=O)N1CCc2ccccc2C1 | i | i | i | i | i | nt
CCOc1ccc(S(=O)(=O)N(CC)CC)cc1NC(=O)c1ccc(N2CCCC2=O)cc1 | i | i | i | i | i | nt
Cc1[nH]n(C(N)=S)c(=O)c1N=Nc1cccc(C(F)(F)F)c1 | i | i | i | i | i | nt
Fc1ccc2[nH]c3c(NCc4ccccc4)ncnc3c2c1 | i | i | 33 | i | i | 30
O=C(Nc1ccccc1N1CCCC1)c1ccc([N+](=O)[O-])o1 | i | i | 66 | i | i | i
c1ccc(N/N=C(\Cc2nc3ccccc3[nH]2)c2ccccc2)cc1 | i | i | i | i | i | nt
COC(=O)Nc1ccc(S(=O)(=O)N2c3ccccc3CCC2C)cc1 (stereo not given) | i | i | 48 | i | 145 | 53
O=[N+]([O-])c1ccc(N=Nc2c(O)[nH]c3ccc(F)cc23)cc1 | i | i | i | i | i | nt
COc1ccc(C2=NOC(C(=O)NCc3cccs3)C2)cc1OC (stereo not given) | i | i | 51.8 | i | i | 51.5
NC(=O)c1cc2c3ccccc3ccn2c1-c1ccccc1 | i | 113 | 38 | i | i | 61
Cc1ccc2c(c1)sc(-c1ccc(N(C)C)cc1)[n+]2C | i | i | 44 | i | i | 30
O=C(NCC(=O)N(c1ccc(F)cc1)C(C(=O)NC1CCCCC1)c1ccncc1)c1ccco1 (stereo not given) | i | i | i | i | i | nt
COc1cc(OC)c(C2=NOC(C(=O)NCc3cccs3)C2)cc1Cl (stereo not given) | i | i | 42.0 | i | i | 40.8
CCCOc1ccc(S(=O)(=O)n2cc(F)c(=O)[nH]c2=O)cc1 | i | i | 43.7 | i | i | i
COc1cc(SC)ccc1C(=O)N1CCN(Cc2ccc3c(c2)OCO3)CC1 | i | i | i | i | i | nt
O=[N+]([O-])c1ccc(S(=O)(=O)c2ccccc2)nc1 | i | i | 101 | i | 102 | 85
COc1ccc(C(=O)Nc2ccccc2C(=O)N2CCCCC2C)cc1 (stereo not given) | i | i | i | i | i | nt
Cc1ccc(NC(=O)c2ccc3nsnc3c2)c(C)c1 | i | i | i | i | i | nt
SMILES | KLF5 inh | aSyn 5UTR inh | IEC-6 tox | SKKanGAS inh | CSC inhib | IEC-6 tox confirm
COc1ccc(C(=O)Nc2ccccc2C(=O)NC(Cc2c[nH]c3ccccc23)C(=O)O)cc1 (stereo not given) | i | i | i | i | i | nt
COc1ccc(/C=N\NC(=O)c2ccccc2Br)cc1COc1ccccc1 | i | i | i | i | i | nt
Cc1cc(C)n(-c2nc3ccccc3c(=O)n2OCC#N)n1 | i | i | 86 | i | i | 52
Cc1nc(C(=O)NC2CCCCC2)sc1C1(C)CC(c2cccnc2)=NO1 (stereo not given) | nt | i | nt | i | i | nt
COc1ccc(C(=O)c2ccc(Cl)cc2)cc1 | i | i | i | i | i | nt
CN(C)CC/C=C1/c2ccc(F)cc2Sc2ccc(Cl)cc21 | nt | i | nt | i | i | nt
O=c1c2ccccc2[nH]c(=S)n1CCCN1CCN(c2ccccc2)CC1 | i | i | 34 | i | i | i
Nc1nc2c(ncn2C2C[C@H](O)[C@@H](CO)O2)c(=O)[nH]1 (stereo not given in full) | nt | i | nt | i | i | nt
Nc1nc(Cl)nc2c1ncn2[C@H]1C[C@H](O)[C@@H](CO)O1 | i | 84 | 90 | i | 76 | 68
CCOc1ccccc1NC(=O)c1nnn(CC(=O)Nc2ccc3c(c2)OCO3)c1N | i | i | i | i | i | nt
COc1cccc(/C=N/NC(=O)c2cc3c(OC)cccc3[nH]2)c1OC | i | i | i | i | i | nt
CCN(CC(=O)Nc1ccc(C(C)=O)cc1)CC(=O)Nc1cccc(OC)c1 | i | i | i | i | i | nt
Cc1cccc(C)c1NC(=O)c1nc(S(=O)(=O)Cc2ccccc2)ncc1Cl | i | i | 38 | i | nt | i
Cc1cccc(NC(=O)N2CCCc3ccccc32)c1C | i | i | i | i | i | nt
Cc1ccc(C)c(Nc2cc(C)nc(-c3ccccc3O)n2)c1 | i | i | 48.3 | i | i | 26.9
COc1ccc(CN2CCN(c3ncnc4scc(-c5ccc(F)cc5)c34)CC2)cc1 | i | i | i | i | i | nt
O=C(NC(=S)Nc1ccc(Cc2ccncc2)cc1)c1ccccc1F | i | i | i | i | i | nt
COc1ccc(OCc2cc(/C=N\NC(=O)c3ccccc3)ccc2OC)cc1 | i | i | 33 | i | i | i
O=C(COC(=O)c1cncc(Br)c1)NC1CCCCCC1 | i | i | i | i | i | nt
O=S(=O)(Nc1cccc2cccnc12)c1ccccc1 | i | i | 102.5 | ? | i | 98.1
CCC(=O)N1CCN(c2ccccc2NC(=O)c2ccc([N+](=O)[O-])o2)CC1 | i | i | 38 | i | i | i
O=C(Nc1ccc(N2CCN(Cc3ccccc3F)CC2)cc1)c1ccc([N+](=O)[O-])o1 | i | 105 | 72 | i | 103 | 33
O=C(Nc1cccc(NC(=O)c2ccccc2Cl)c1)c1ccc([N+](=O)[O-])o1 | i | 86 | 101 | ? | i | 49
Cc1ccc(/C=N/NC(=S)NC(C)C)o1 | i | i | i | i | i | nt
CCOC(=O)c1c(-c2ccccc2)oc2ccc(OCC(O)CN(C)C)cc12 (stereo not given) | i | i | i | i | i | nt
CC(C)CN(C(=O)CSc1nn(-c2ccc(Cl)cc2)c(=S)s1)C1CCS(=O)(=O)C1 (stereo not given) | i | i | i | i | i | nt
COc1ccc(C(=O)N/N=C/c2sc3ccccc3c2O)cc1 | i | 84 | 27 | i | ? | i
Cc1ccc(C(C)C)c(OCc2ccc(C(=O)N/N=C/c3cccc(O)c3O)cc2)c1 | i | 108 | 41 | 86 | 111 | 78
COc1ccccc1/C=C/C(=O)Nc1ccc2c(c1)OCCO2 | i | i | 25 | i | i | i
CC(C(=O)N1CCN=C1c1ccccc1)N1C(=O)c2ccccc2C1=O (stereo not given) | i | i | i | i | i | nt
